Hits are enriched below; roughly 19% of the tested compounds scored in any of these assays.
ELG1 repair inh = blocks ELG1-dependent DNA repair in HEK293T cells; AID 504467; actives 2.3% (n = 330,000); HEK293T ELG1-luciferase reporter, luminescence, 16 h; DNA damage induced by 5-fluorouridine; Potency, µM (highest dose often 46.1 µM), without a hit: top-dose activity change, negative = inhibition, actives largely listed as inhibitors; note: potency is the fitted concentration of half-maximal effect; nearly all actives have a fitted effect of over 55% in size
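In this reporter screen, reduction of luminescence relative to DMSO vehicle indicated activity. Compounds and 5-fluorouridine were added together to 2,000 cells per well, incubated for 16 hr at 37 °C, then developed with ONE-Glo.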
IL1B secr inh = inhibitors of inflammasome signaling (IL-1 beta secretion); THP-1 LPS/ATP IL-1B secretion, AlphaLISA, 16 h; hits give low values; activity change, % at 57.5 µM; actives 4.7% (n = 360,000); in the data active = activity change below about -50%; inconclusive = mostly about -30% to -49%
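Secreted IL-1B measured by AlphaLISA bead assay after 16 h compound exposure of THP-1 cells; compounds (final up to 57.5 uM) added 1 h before LPS (250 ng/mL) and ATP (1.25 mM) stimulation; lower signal means less secretion.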
TDP1 inh = TDP1 (human) enzyme inhibition; Q9NUW8; recombinant TDP1, AlphaScreen DNA substrate cleavage; Potency, µM (doses to about 130 µM), inactives show top-dose activity change, negative = inhibition, actives largely listed as inhibitors; actives 0.28% (n = 350,000); AID 485290; note: potency is the fitted concentration of half-maximal effect; nearly all actives have a fitted effect of over 40% in size
Target sequence (Q9NUW8 whole entry, looked up): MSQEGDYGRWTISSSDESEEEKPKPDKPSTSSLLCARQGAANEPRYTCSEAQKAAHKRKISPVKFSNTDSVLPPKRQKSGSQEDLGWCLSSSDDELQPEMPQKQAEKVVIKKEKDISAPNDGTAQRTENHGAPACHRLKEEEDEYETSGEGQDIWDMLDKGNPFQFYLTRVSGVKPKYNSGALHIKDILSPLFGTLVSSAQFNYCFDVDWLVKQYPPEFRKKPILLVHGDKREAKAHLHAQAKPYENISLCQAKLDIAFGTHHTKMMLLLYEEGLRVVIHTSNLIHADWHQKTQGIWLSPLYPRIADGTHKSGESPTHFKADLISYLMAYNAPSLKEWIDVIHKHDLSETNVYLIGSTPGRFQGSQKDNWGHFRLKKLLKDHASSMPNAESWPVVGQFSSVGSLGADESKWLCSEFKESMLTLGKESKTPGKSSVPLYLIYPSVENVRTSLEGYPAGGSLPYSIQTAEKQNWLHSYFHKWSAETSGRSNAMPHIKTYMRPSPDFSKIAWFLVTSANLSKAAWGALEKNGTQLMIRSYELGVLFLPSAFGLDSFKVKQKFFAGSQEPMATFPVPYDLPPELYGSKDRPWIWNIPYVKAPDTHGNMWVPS
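AlphaScreen read-out: signal falls as enzyme removes the 3' tyrosine-FITC from a 5'-biotinylated DNA oligo (15 nM, 5 min, RT). Enzyme was E. coli-made recombinant Tdp1 at 1 nM, exposed to compound for 15 min beforehand; beads 10 ug/ml, 10 min.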
TDP1 cell CPT = DT40-hTDP1 cell growth loss with CPT; actives 12% (n = 420,000); Potency, µM (titrated, usually from 46.2 µM), inactives show at the top dose activity change, negative = growth inhibition, usual class: inhibitors; AID 686979; chicken DT40 Tdp1-/-;hTDP1 cells + 20 nM CPT, ATP luminescence, 48 h; note: potency is the fitted concentration of half-maximal effect; nearly all actives have a fitted effect of over 55% in size
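Chicken DT40 Tdp1-/- cells stably complemented with human TDP1 were seeded at 400 cells/well in medium containing 20 nM camptothecin, exposed to pin-transferred compounds, and grown at 37 °C for at least 48 hr. Viability was read as ATP luminescence.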
Giardia killer = kills Giardia lamblia | AID 540267 | Giardia lamblia trophozoite viability | activity change, % at 7.66 µM, hits read low | actives 0.15% (n = 340,000); in the data active = activity change below about -80%; inconclusive = between about -30% and that limit;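 note: parasites exposed to compound for two days anaerobically before the ATP read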
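Trophozoites 100 cells/well + cpd; 48 hrs, 37 deg C, anaerobic. ATPLite 1-Step added, 15-30 min RT, luminescence read (ATP-based viability).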
TDP1 cell noCPT = qHTS for Inhibitors of human tyrosyl-DNA phosphodiesterase 1 (TDP1): qHTS in cells in absence of CPT. DT40 Tdp1-/- hTDP1 cells, no CPT, ATP luminescence, 48 h. Potency, µM (titrated, usually from 46.2 µM), for the others: at the top dose activity change, negative = growth inhibition, hits mostly inhibitors. actives 15% (n = 420,000). AID 686978, 2013; note: potency is the fitted concentration of half-maximal effect; nearly all actives have a fitted effect of over 55% in size
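Camptothecin absent (DMSO only). Human TDP1-complemented DT40 knockout cells, 400 cells/well, 37 °C for minimum 48 hr; ATP measured via CellTiter-Glo, 30 min dark incubation, luminescence.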
Active calls of the source: *; ? = inconclusive; . = no result shown; [ ] = remark or other dose. Unless noted, calls come from the whole dose curve; as a rule, active = well fitted curve in the direction sought with a large enough effect; inconclusive = small, poorly fitted or top-dose-only effect, or another doubt; inactive = no such curve, though single readings can be large; an effect the other way counts as inactive or inconclusive. % is set by controls: 0 for no effect and ±100 for the full control effect.

SMILES | ELG1 repair inh | IL1B secr inh | TDP1 inh | TDP1 cell CPT | Giardia killer | TDP1 cell noCPT
CC(C)(C)C(=O)/C(=C/c1ccc(Cl)cc1)n1cncn1 | ? | -97.0* | . | 5.8µM* | -14.0 | 5.17µM*
O=C(O)c1ccccc1C(=O)OC1CCCC2CCCC21 (stereo unspecified) | . | 18.7 | . | 0.0% | 14.4 | 1.4%
O=C(c1ccc(Cl)s1)N1CCN(S(=O)(=O)c2ccc(Cl)cc2)CC1 | -9.0% | -9.5 | -1.1% | ? | 3.1 | ?
CCc1ccc(NS(=O)(=O)c2c(-c3ccccc3)csc2C(=O)OC)cc1 | . | . | -4.5% | ? | . | 23.1µM*
Cc1ccc(C(=O)NCC(=O)N2CCC(Cc3ccccc3)CC2)cc1 | -0.3% | -69.1* | 2.7% | -14.9% | -13.9 | ?
CC[C@]12c3[nH]c4cc(CCC(=O)N(C)C)ccc4c3CCN1C(=O)[C@@H](CC(=O)NCc1cccc(C(F)(F)F)c1)C[C@@H]2C(=O)N1CCN(C(=O)c2ccco2)CC1 | ? | -28.0 | 0.0%[56.1 µM] | 20.6µM* | 12.2 | ?
Cc1cccc(-c2nnc3n2N=C(c2ccccc2Br)CS3)c1 | -25.2% | -3.3 | 0.0% | 20.6µM* | 15.2 | 20.6µM*
Cc1cc(Cl)ccc1C(=O)C1CCCN(C(=O)c2ccoc2)C1 (stereo unspecified) | 3.7% | -6.8 | 5.4% | ? | -15.7 | 14.6µM*
O=C(NCc1ccc(Cl)c(Cl)c1)c1cc(C2CCCCN2C(=O)c2ccccc2)on1 (stereo unspecified) | . | ? | . | 18.4µM* | . | 13µM*
O=C(NCCO)c1cc2c([nH]c3ccccc32)c(-c2ccc(F)cc2)n1 | ? | -93.4* | . | ? | 0.8 | 16.4µM*
CCOc1ncccc1C(=O)OCC(=O)c1ccc(Br)s1 | 18.2% | -11.2 | -9.0% | ? | 11.9 | 4.61µM*
O=C(CSCc1ccc(Cl)cc1Cl)Nc1nccs1 | ? | -1.6 | 7.9% | -7.4% | 6.0 | 2.1%
Cc1ccc(-c2nn3c(-c4ccccc4C)nnc3c3ccccc23)cc1 | . | . | 3.2% | ? | . | 18.4µM*
COc1ccc(N2CCC(CNC(=O)Nc3ccc(Cl)cc3)C2)cc1 (stereo unspecified) | ? | -19.5 | 6.5% | ? | -5.1 | 18.4µM*
O=C(Nc1ccccc1)c1cccc(N2C(=O)C3C4C=CC(C5CC45)C3C2=O)c1 (stereo unspecified) | ? | -55.2* | 2.5% | -0.7% | -7.9 | ?
COc1ccc(-c2[nH]c(-c3ccccc3)nc2SCC(=O)NC2CCCC2)cc1 | ? | ? | -2.1%[12.3 µM] | 23.1µM* | 6.4 | 20.6µM*
COCCNc1c2c(nc3c(-c4ccccc4)c(C)nn13)CCCC2 | ? | -23.9 | -8.6% | 15.8µM* | 7.8 | ?
O/N=C(/CCc1ccccc1)c1ccc2c(c1)OCCO2 | ? | ? | 6.0% | 8.5% | 9.6 | ?
O=C(NCc1ccccn1)C1CCCN(S(=O)(=O)c2cc(Cl)ccc2Cl)C1 (stereo unspecified) | . | -103.9* | . | 9.2µM* | -83.2* | 8.2µM*
Cc1ccc2c(c1)C(O)(CC(=O)c1ccc3c(c1)OCO3)C(=O)N2 (stereo unspecified) | ? | 13.5 | 0.0% | -7.8% | -24.6 | -18.6%
COc1ccc(-c2nc(CCNC(=O)Cc3ccc(F)cc3)cs2)cc1 | . | . | 2.2% | 14.6µM* | . | 18.4µM*
Nc1ccc(N2CCN(c3ncc(C(F)(F)F)cc3Cl)CC2)c(C(F)(F)F)c1 | . | . | 4.5% | . | . | .
Cc1ccc(/C=N/N2CCN(Cc3cccc4ccccc34)CC2)s1 | 9.8% | 15.4 | -2.1% | ? | -4.8 | ?
Nc1ccc(NC(=O)c2cccs2)cc1 | ? | 3.7 | 1.2% | -9.8% | 4.0 | -7.8%
COc1ccc(-c2nnnn2-c2ccc(F)cc2F)cc1 | -5.0% | -7.0 | 0.0% | 13.7% | -4.2 | -0.8%
SMILES | ELG1 repair inh | IL1B secr inh | TDP1 inh | TDP1 cell CPT | Giardia killer | TDP1 cell noCPT
c1ccc(C[C@H]2CNCCN2CCc2cccc3ccccc23)cc1 | 28.3% | -27.4 | -1.8% | ? | -1.1 | 10.3µM*
O=C1Nc2ccc(Br)cc2/C1=N\N=C\C1=C(N2CCOCC2)C(=C/c2ccccc2)/CC1 | . | 16.0 | . | ? | -0.6 | 10.3µM*
COc1ccc(NC(=O)c2ccc3c(=O)n(CC4CCCO4)c(=S)[nH]c3c2)c(OC)c1 (stereo unspecified) | -23.0% | 15.3 | 4.4% | ? | -11.6 | 13µM*
COc1ccc(C2C(C(=O)c3cccs3)=C(O)C(=O)N2Cc2cccnc2)cc1OC (stereo unspecified) | ? | 26.6 | 0.0% | 2.6% | 3.2 | -3.0%
CSc1ccccc1NC(=O)C1(C)CCN1C(=O)Cc1ccc(-c2ccccc2)cc1 (stereo unspecified) | . | 0.3 | . | ? | . | 18.4µM*
C=CC(=O)Nc1cccc(Oc2ccnc3[nH]ccc23)c1 | . | 0.0 | . | ? | -7.8 | ?
CCS(=O)(=O)c1cccc(C(=O)N2CCN(c3nc4c(C)ccc(Cl)c4s3)CC2)c1 | . | . | 2.6% | 16.4µM* | 32.4 | ?
COc1cc(C2C(C#N)=C(N)N(N(C)C)C3=C2C(=O)CCC3)ccc1O (stereo unspecified) | ? | 14.1 | . | 4.3% | 40.6 | -8.9%
Cc1c(Cl)cccc1NC(CC(=O)c1ccccc1)C(=O)O (stereo unspecified) | ? | -3.2 | 2.2% | 14.6µM* | -2.4 | ?
CC(=O)c1c(C(C)=O)c(C)n(NC(=O)c2ccccc2Cl)c1C | -1.7% | 7.0 | 0.0% | -25.3% | -27.9 | -13.4%
O=C(Nc1cc(C(F)(F)F)ccc1Cl)C(Sc1nnc(-c2cccs2)o1)c1ccccc1 (stereo unspecified) | 0.7% | 0.0 | -2.7% | -2.5% | -1.0 | -0.9%
CCN1CCCC1CNC(=O)c1cc(S(=O)(=O)N(C)C)ccc1Cl (stereo unspecified) | 7.4% | 0.6 | 4.1% | -3.5% | 2.8 | -15.0%
CCC(Cc1ccccc1)NC(=O)c1ccc2nc(N3CCOCC3)sc2c1 (stereo unspecified) | ? | -10.8 | . | 14.6µM* | -25.0 | 13µM*
CCOc1ccc(NC(=O)CN2C(=O)COc3ccccc32)cc1 | 21.2% | 27.2 | . | -1.3% | -20.8 | -0.6%
